Ten molecules from PubChem BioAssay can be followed below.

Activity calls are given as the source filed them.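 How the source made its calls, unless noted: active means fluorescence slope after compound addition differing from the mean of all screened samples at 99.7% confidence, in either direction; inactive means the rest.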

Assay [1] can be described thus: inhibitors of TNFa-induced NFkB p65 translocation, primary screen, imaging, HUVEC, MLSMR starter and 10KST1 sets (AID 438;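 active means inhibition above 20% together with a positive visual image hit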;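 further: compound added about 3h40 before a 20 min TNFalpha stimulation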;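 on inhibition: signal is the nuclear over cytoplasmic p65 intensity ratio per well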). Conditions: HUVEC TNFa-induced p65 nuclear translocation; cell count: measured here: nuclei count (cytotoxicity indicator), at 2.08 µM; inhibition: at 2 µM, stronger effect = higher value, 0% TNFa-plus-vehicle, 100% no-TNFa wells.
Assay [2] in a line: inhibitors of mutant huntingtin aggregation, primary screen, imaging, exon1htt(103Q)mCFP cells, high-content imaging (AID 483;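 active means visual image review flags a hit and inhibition of aggregation exceeds 20%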;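 further: compound exposure lasted 3 days before fixation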;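 on nuclei count: percent of the per-plate median nuclei count of sample wells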). The conditions noted are these: exon1htt(103Q)mCFP cell line, aggregate imaging, at 2 µM; inhibition of aggregation: stronger effect = higher value; nuclei count: measured here: cell count, toxicity.
The nature of assay [3]: inhibitors of E-selectin induction by TNFa, primary screen, imaging, HUVEC, immunofluorescence, MLSMR starter and 10KST1 sets (AID 487;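 active means visually confirmed hit in the image check and inhibition above 20%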;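 on inhibition: signal is fraction of cell area covered by stained E-selectin grains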;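 on nuclei count: 100% = median nuclei count of all wells on the same plate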). Conditions: HUVEC TNFalpha-induced E-selectin immunofluorescence imaging, at 2 µM; inhibition: stronger effect = higher value; nuclei count: measured here: cell number, toxicity.
Assay [4] deals with Voltage-gated potassium channel subunit beta-2 (Rattus norvegicus) (UniProt P62483). The assay is described as follows: KvBeta enzyme negative modulators, primary screen, biochemical, NADPH fluorescence (AID 622;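 active means fluorescence slope higher than the sample average by over 3 SD, cut at about -0.22 in these data, passing the limit was not always enough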;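 further: slope of raw intensity against log time taken from 70 to 1610 s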). Conditions: recombinant KvBeta, 4-cyanobenzaldehyde reduction, at 10 µM, stronger effect = higher value.
The target is the same in assay [5]. As to the kind of experiment: KvBeta positive modulators, primary screen, biochemical, NADPH fluorescence (AID 623;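 active means NADPH fluorescence slope more negative than the mean of all samples by about 3 SD, 99.7% confidence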;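 further: fluorescence intensity change per second fitted from 20 to 320 s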). Conditions: Recombinant KvBeta, NADPH fluorescence decrease slope, 10 min; at 10 µM; stronger effect = lower value.
In assay [6] the target is Alpha-2C adrenergic receptor (Homo sapiens) (UniProt P18825). The assay is described as follows: modulators of alpha2C/GIRK thallium flux, primary screen, cell-based, HEK293 alpha2C/GIRK1/2 (AID 624).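 Further: slope of fluorescence ratio to pre-addition baseline per second over 15 to 24 s.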 Conditions: thallium flux BTC fluorescence, at 10 µM, actives lie on both sides.
Assay [7] in a line: inhibitors of Sendai virus-induced IRF3 signaling, primary screen, TLR/RLR signaling modifier project, cell-based, Sendai virus stimulus, luciferase, 10K MLSCN set (AID 602276;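 active means inhibition at or above 50% at 10 µM; inactive means inhibition below 50%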;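 further: firefly luciferase from ISG56 promoter only with Renilla not read in this screen; 0% = Sendai virus plus DMSO and 100% = medium plus DMSO without virus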). Conditions: HEK293 RL24 IRF3 luciferase reporter, at 10 µM, stronger effect = higher value. On the technique in general: A reporter such as luciferase makes a cellular process visible.
Assay [8] in a line: inhibitors of poly I:C-induced TLR3 signaling, primary screen, cell-based, poly I:C stimulus, luciferase, 10K MLSCN set (AID 602277;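 active means inhibition of the reporter signal at or above 50%; inactive means inhibition below 50%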). Conditions: HEK293-TLR3 RL24 IRF3 luciferase reporter, at 10 µM, stronger effect = higher value.

Chain of Alpha-2C adrenergic receptor (Homo sapiens) (P18825 whole entry, looked up): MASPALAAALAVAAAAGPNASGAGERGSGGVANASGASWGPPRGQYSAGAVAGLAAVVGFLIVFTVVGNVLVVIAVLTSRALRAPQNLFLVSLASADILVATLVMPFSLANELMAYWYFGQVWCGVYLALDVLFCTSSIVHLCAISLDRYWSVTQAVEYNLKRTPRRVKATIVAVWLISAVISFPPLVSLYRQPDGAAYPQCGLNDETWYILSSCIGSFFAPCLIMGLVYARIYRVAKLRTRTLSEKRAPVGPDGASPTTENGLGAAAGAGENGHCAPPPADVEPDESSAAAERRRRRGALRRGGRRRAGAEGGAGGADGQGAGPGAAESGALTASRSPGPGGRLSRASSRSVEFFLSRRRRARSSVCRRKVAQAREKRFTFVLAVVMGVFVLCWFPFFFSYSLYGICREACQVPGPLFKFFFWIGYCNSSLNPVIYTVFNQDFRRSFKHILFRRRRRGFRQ
Chain of Voltage-gated potassium channel subunit beta-2 (Rattus norvegicus) (P62483 whole entry, looked up): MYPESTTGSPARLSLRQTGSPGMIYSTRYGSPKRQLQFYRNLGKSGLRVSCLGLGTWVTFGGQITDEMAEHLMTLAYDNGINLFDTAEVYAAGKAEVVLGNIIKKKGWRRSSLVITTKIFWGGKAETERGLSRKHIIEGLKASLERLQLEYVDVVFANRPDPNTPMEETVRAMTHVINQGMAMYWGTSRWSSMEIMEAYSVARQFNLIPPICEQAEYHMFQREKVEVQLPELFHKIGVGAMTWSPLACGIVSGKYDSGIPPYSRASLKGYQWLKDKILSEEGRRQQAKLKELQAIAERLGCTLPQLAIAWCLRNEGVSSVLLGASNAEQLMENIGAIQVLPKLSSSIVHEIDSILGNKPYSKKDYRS

A word on the inhibition: it is the change of the read-out against control, counted positive when it falls. With `N#Cc1cc2c(nc1SCC(=O)Nc1sc3c(c1C#N)CCC3)CCCCC2`, the cell count in assay [1] is 606. Further, the inhibition in assay [1] was 5.3% (inactive); in assay [3], 32.4% (inactive); in assay [7] it was 1.89% (inactive); in assay [8] it was -0.19% (inactive). The inhibition of aggregation in assay [2] is -0.2% (inactive). In addition, the nuclei count worked out at 103% in assay [2] and 104% in assay [3]. Besides, in assay [4], the fluorescence slope is -0.323 (inactive). Also, the NADPH fluorescence slope in assay [5] is -4.1e-05 (inactive). In addition, the slope in assay [6] was 0.00575 (inactive).
In the case of `COc1cc2c(cc1OC)C(c1cccnc1)CC(=O)N2` (stereo not given), the cell count in assay [1] is 481. Also, the inhibition in assay [1] is -7.4% (inactive); in assay [3], -30.8% (inactive); in assay [7] it was 9.14% (inactive); in assay [8] it was 14.4% (inactive). The inhibition of aggregation in assay [2] was -12.3% (inactive). The nuclei count in assay [2] is 71.7%; in assay [3] it was 117%. Further, in assay [4], the fluorescence slope is -0.513 (inactive). Moreover, the NADPH fluorescence slope in assay [5] was -2.9e-05 (inactive). Moreover, the slope in assay [6] was 0.00629 (inactive).
Consider `COc1cccc(CN2CCN(C(=O)CC(C)C)CC2)c1`, for which, in assay [1], the cell count was determined as 448. The inhibition was 2.2% (inactive) in assay [1], -45.8% (inactive) in assay [3], 10.5% (inactive) in assay [7] and 4.9% (inactive) in assay [8]. In assay [2], the inhibition of aggregation was -3.8% (inactive). Besides, the figures for the nuclei count in assay [2] and in assay [3] were 118% and 132%, respectively. In addition, in assay [4], the fluorescence slope is -0.241 (inactive). In addition, the NADPH fluorescence slope in assay [5] is 2.2e-06 (inactive). In addition, the slope in assay [6] is 0.00544 (inactive).
Regarding `Cc1c2cnn(CC(=O)N3CCN(c4ncccn4)CC3)c(=O)c2c(C)n1Cc1ccc(F)cc1`, the cell count in assay [1] came out at 405. The inhibition was -9.2% (inactive) in assay [1], -130% (inactive) in assay [3], -14.2% (inactive) in assay [7] and -8.56% (inactive) in assay [8]. In addition, in assay [2], the inhibition of aggregation is 4.7% (inactive). Moreover, the nuclei count in assay [2] turned out to be 99.5%; in assay [3], 118%. The fluorescence slope in assay [4] was -0.371 (inactive). Moreover, the NADPH fluorescence slope in assay [5] is -3.3e-05 (inactive). In addition, the slope in assay [6] is 0.00444 (inactive).
In the case of `COc1cc2c(C)nc(C)c(C#N)c2cc1OC`, the cell count in assay [1] turned out to be 709. Also, the inhibition in assay [1] was -23.3% (inactive); in assay [3], -12.4% (inactive); in assay [7], 2.98% (inactive); in assay [8], 2.54% (inactive). In addition, the inhibition of aggregation in assay [2] was -17.8% (inactive). In addition, the nuclei count stood at 85.6% in assay [2] and 124% in assay [3]. Besides, the fluorescence slope in assay [4] was -0.481 (inactive). In addition, the NADPH fluorescence slope in assay [5] is -4.4e-05 (inactive). For the same molecule, in assay [6], the slope was 0.00598 (inactive).
Consider `Cc1nc2c(-c3ccccc3)c(C)nn2c(C)c1CCC(=O)NCc1ccco1`, for which the cell count in assay [1] is 545. For the same molecule, the inhibition is -1.1% (inactive) in assay [1], -61.2% (inactive) in assay [3], 9.03% (inactive) in assay [7] and 31.1% (inactive) in assay [8]. For the same molecule, in assay [2], the inhibition of aggregation is -8.9% (inactive). The figures for the nuclei count in assay [2] and in assay [3] were 84.3% and 102%, respectively. Moreover, the fluorescence slope in assay [4] was -0.584 (inactive). In assay [5], the NADPH fluorescence slope is 1.5e-05 (inactive). For the same molecule, the slope in assay [6] was 0.00663 (inactive).
As for `CC(C)CNC(=O)c1ccccc1NC(=O)c1ccc(CN2CCOCC2)cc1`, the cell count in assay [1] was determined as 729. The inhibition in assay [1] was 5.7% (inactive); in assay [3] it was -11% (inactive); in assay [7] it was 1.28% (inactive); in assay [8] it was 14.5% (inactive). In addition, in assay [2], the inhibition of aggregation is 4% (inactive). For the same molecule, the nuclei count in assay [2] is 93.4%; in assay [3], 111%. In assay [4], the fluorescence slope is -0.473 (inactive). In addition, in assay [5], the NADPH fluorescence slope is -5.1e-05 (inactive). Moreover, in assay [6], the slope is 0.00594 (inactive).
Take `COc1ccc(C(c2nnnn2C2CCCC2)N2CCN(C3CCCC3)CC2)cc1OC` (stereo not given): the cell count in assay [1] was 263. The inhibition in assay [1] is 17.5% (inactive); in assay [3] it was 2% (inactive); in assay [7], 12.8% (inactive); in assay [8] it was 18.8% (inactive). Further, the inhibition of aggregation in assay [2] is 8.8% (inactive). Further, the figures for the nuclei count in assay [2] and in assay [3] were 104% and 88.5%, respectively. For the same molecule, the fluorescence slope in assay [4] was -0.512 (inactive). In assay [5], the NADPH fluorescence slope is -0.000149 (inactive). Moreover, the slope in assay [6] is 0.00468 (inactive).
In the case of `CCOC(=O)Cc1csc(/C(=N/O)C(N)=O)n1`, the cell count in assay [1] is 638. Further, the inhibition in assay [1] is 2.7% (inactive); in assay [3], -62.8% (inactive); in assay [7] it was 13.2% (inactive); in assay [8] it was 15.9% (inactive). The inhibition of aggregation in assay [2] was 0.1% (inactive). The nuclei count in assay [2] turned out to be 126%; in assay [3] it was 108%. In addition, the fluorescence slope in assay [4] was -0.48 (inactive). The NADPH fluorescence slope in assay [5] was -9.9e-05 (inactive). The slope in assay [6] was 0.00629 (inactive).
As for `O=C(Nc1cccc(F)c1)C1C2C=CC3(CN(CCCN4CCOCC4)C(=O)C13)O2` (stereo not given), the cell count in assay [1] came out at 661. In addition, the inhibition in assay [1] is -5.5% (inactive); in assay [3], -75.2% (inactive); in assay [7], -14.3% (inactive); in assay [8], 12.3% (inactive). In addition, in assay [2], the inhibition of aggregation is -27.1% (inactive). Also, the nuclei count was determined as 118% in assay [2] and 116% in assay [3]. Besides, the fluorescence slope in assay [4] is -0.548 (inactive). Further, the NADPH fluorescence slope in assay [5] is -3.3e-05 (inactive). Also, the slope in assay [6] is 0.00626 (inactive).
